HPGD inh = qHTS Assay for Inhibitors of HPGD (15-Hydroxyprostaglandin Dehydrogenase); Potency, µM, for the others: top-dose activity change, negative = inhibition, hits mostly inhibitors; 150,000 tested, 4.3% active; AID 894, 2007; 15-hydroxyprostaglandin dehydrogenase [NAD(+)] (Homo sapiens), P15428; purified HPGD, NADH fluorescence kinetic, PGE2 substrate; active = well fitted inhibition curve with a large enough effect, not every such curve was filed as active; inconclusive = small, poorly fitted or top-dose-only effect, or another doubt; inactive = no such curve, though single readings can be large or run the other way; also: potency is read from the fitted curve at half-maximal effect
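NADH formation kinetics: reaction with 30 uM PGE2 and 1 mM NAD+ (final), 20 nM enzyme, Tris-HCl pH 8 with Tween 20, after 15 min compound preincubation at room temperature. Fluorescence change, last versus first of five reads.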
ALDH1A1 inh = qHTS Assay for Inhibitors of Aldehyde Dehydrogenase 1 (ALDH1A1); Aldehyde dehydrogenase 1A1 (Homo sapiens), P00352; Potency, µM (doses to about 75.3 µM), inactives show at the highest dose activity, negative = inhibition, hits mostly inhibitors; Purified ALDH1A1, NADH fluorescence, propionaldehyde substrate; 220,000 tested, 7.3% active; active = well fitted inhibition curve with a large enough effect, not every such curve was filed as active; inconclusive = small, poorly fitted or top-dose-only effect, or another doubt; inactive = no such curve, though single readings can be large or run the other way;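 also: potency is read from the fitted curve at half-maximal effect; plate controls were no enzyme wells and a reference inhibitor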
Target sequence (P00352 whole entry, looked up): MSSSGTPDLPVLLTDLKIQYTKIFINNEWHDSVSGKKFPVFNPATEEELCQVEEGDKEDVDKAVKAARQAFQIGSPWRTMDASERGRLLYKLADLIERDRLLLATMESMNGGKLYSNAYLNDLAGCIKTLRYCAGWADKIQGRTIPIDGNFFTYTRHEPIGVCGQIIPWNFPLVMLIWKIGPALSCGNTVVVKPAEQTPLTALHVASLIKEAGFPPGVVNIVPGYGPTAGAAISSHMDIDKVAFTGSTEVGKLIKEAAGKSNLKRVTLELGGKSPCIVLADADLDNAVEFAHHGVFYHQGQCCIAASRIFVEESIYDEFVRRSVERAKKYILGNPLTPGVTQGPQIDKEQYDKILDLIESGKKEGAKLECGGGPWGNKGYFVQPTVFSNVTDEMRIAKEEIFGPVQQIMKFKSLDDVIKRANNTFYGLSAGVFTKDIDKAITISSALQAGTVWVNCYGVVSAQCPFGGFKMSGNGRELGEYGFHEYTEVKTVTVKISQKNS
PNC assembly inh = High Content Assay for Compounds that inhibit the Assembly of the Perinucleolar Compartment; activity change (PNC), negative = inhibition, % at 10 µM; 140,000 tested, 3.1% active; PC3M PTB-GFP, PNC prevalence imaging, 16 h; hits give low values;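 active = readout at or below -70, meaning at least 70% loss of cells showing the perinucleolar compartment, a nuclear body marking cancer cells; inconclusive = readout between -30 and a set limit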;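 also: plate controls were DMSO wells for no effect and camptothecin positive control wells for full effect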
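Compounds are pinned in duplicate onto adhered PC3M cells stably expressing GFP-tagged PTB and incubated 16 h at 37 C. Cells are then fixed, nuclei stained with Hoechst, and PNC-positive cells counted.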
12-hLO inh = qHTS Assay for Inhibitors of 12-hLO (12-human lipoxygenase). Polyunsaturated fatty acid lipoxygenase ALOX12 (Homo sapiens), P18054. Potency, µM (titrated, usually from 57.1 µM), inactives show top-dose activity change, negative = inhibition, hits mostly inhibitors. 150,000 tested, 0.12% active. purified 12-hLO, xylenol orange hydroperoxide absorbance; also: potency is read from the fitted curve at half-maximal effect; nearly all actives have a fitted effect of over 55% in size
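150 nM 12hLO, 25 mM Hepes pH 7.0 + 0.01% Triton X-100; cpd preinc 15 min RT; 40 uM arachidonic acid, 30 min RT; Fe-XO 30 min; A573/A405 ratio as read-out.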
IMPase Li inh = qHTS Assay for Identifying the Cell-Membrane Permeable IMPase Inhibitors: Potentiation with Lithium. CHO-M1 cells, IP1 TR-FRET (IP-One), carbachol + lithium. Potency, µM (highest dose often 59.4 µM), inactives show at the highest dose activity, negative = IMPase inhibition, usual class: inhibitors. 210,000 tested, 0.35% active;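 also: IP1 builds up when IMPase is blocked and the TR-FRET signal falls; potency is read from the fitted curve at half-maximal effect; plate controls were basal vehicle for no effect and high inhibitor control for full effect; nearly all actives have a fitted effect of over 50% in size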
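Test compounds were applied to CHO-M1 cells previously cultured for 16–30 h at 2000 per well. A small lithium amount accompanied them; after 30 min at 37C, IP1 was quantified by TR-FRET.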
IMPase inh = qHTS Assay for Identifying the Cell-Membrane Permeable IMPase Inhibitors. inhibition (IP1 accumulation), % at 46.1 µM. CHO-M1 cells, IP1 accumulation, HTRF TR-FRET ratio. AID 901, 2007. Inositol monophosphatase 1 (Rattus norvegicus), P97697. 120,000 tested, under 10 active; active = well fitted curve in the direction sought with a large enough effect in the signal ratio, not every such curve was filed as active; inconclusive = small, poorly fitted or top-dose-only effect, or a change in a side signal; inactive = no such curve, though single readings can be large or run the other way; the % refers to the signal ratio;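 also: cells stimulated with carbachol in lithium chloride buffer; plate controls were DMSO basal wells for no effect and reference inhibitor wells for full effect; higher means more IMPase inhibition seen as more IP1 and lower FRET ratio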
Target sequence (P97697 whole entry, looked up): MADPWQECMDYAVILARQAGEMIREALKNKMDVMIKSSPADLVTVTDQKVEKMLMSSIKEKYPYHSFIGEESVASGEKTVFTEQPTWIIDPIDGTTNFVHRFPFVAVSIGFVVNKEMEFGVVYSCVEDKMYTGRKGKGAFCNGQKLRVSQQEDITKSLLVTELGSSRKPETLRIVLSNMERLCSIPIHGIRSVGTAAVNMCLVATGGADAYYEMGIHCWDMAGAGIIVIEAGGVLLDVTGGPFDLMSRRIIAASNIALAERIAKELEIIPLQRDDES
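The IP-One HTRF competitive assay in carbachol-stimulated CHO-M1 cells quantifies cellular IP1. Compounds spanned up to 46 uM final, and activity is expressed as AC50 from concentration-response fits of the ratio and donor data.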
* marks the source's active call; other numbers are inactive results; ? = inconclusive; . = not tested or not shown; [ ] = dose if it differs, or a comment. In the library only some 11% were active in any assay of this set; here they are far more common. Unless noted, calls follow the shape of the dose curve; as a rule, active = well fitted curve in the direction sought with a large enough effect; inconclusive = small, poorly fitted or top-dose-only effect, or another doubt; inactive = no such curve, though single readings can be large; an effect the other way counts as inactive or inconclusive. Unless noted, % is scaled to controls: 0 for no effect and ±100 for the full control effect.

SMILES	HPGD inh	ALDH1A1 inh	PNC assembly inh	12-hLO inh	IMPase Li inh	IMPase inh
CCOc1ccccc1CN(CCc1ccc2c(c1)OCO2)Cc1cccc(OC)c1OC	.	.	.	.	.	7.8
CN1CCN(C(=O)c2ccc(-n3c(=O)c(=O)[nH]c4ccccc43)cc2)CC1	-2.3%	-13.1%	.	-0.8%	.	.
Cc1ccc(-n2c(C)cc(/C=N/NC(=O)c3ccncc3)c2C)c(C)c1	-14.7%	12.6µM*	-20.9	-9.5%	6.6%[38.3 µM]	2.6
O=C(NCc1ccco1)c1ccc(COc2ccccc2Cl)cc1	14.1µM*	?	56.8	0.8%	15.0%[38.3 µM]	1.5
COc1ccc(NC(=O)COc2ccc(S(=O)(=O)NC3CCCCC3)cc2)c(OC)c1	.	.	.	.	.	-4.3
O=C(OCn1nnc2ccccc2c1=O)C1CCN(S(=O)(=O)c2cccs2)CC1	-7.6%	3.8%	-100.0*	-0.1%	-0.3%	-0.2
O=S(=O)(c1ccc(C2=CSC3=NCCN23)cc1)N1CCOCC1	?	15.8µM*	-8.4	-5.2%	-6.2%[38.3 µM]	-18.2
COc1ccc(-n2nnnc2-c2cccc(OC)c2)cc1	-9.8%	2.0%	-82.6*	2.0%	6.0%	13.4
O=C(c1cc(COc2c(F)cccc2F)on1)N1CCc2ccccc2C1	.	4.1%	.	.	14.1%	.
N#Cc1c(C(F)(F)F)cc(-c2ccccc2)nc1SCc1nc(N)nc(N2CCOCC2)n1	-14.9%	0.5%	28.4	-1.6%	16.4%[38.3 µM]	-1.2
N#CC(c1ccccc1)c1ccc(=O)[nH]n1 (stereo not given)	.	?	.	.	-7.0%	.
COc1ccc(C2=NCC(CSc3nnc(-c4ccc5c(c4)OCO5)o3)S2)cc1 (stereo not given)	22.4µM*	-16.2%	31.6	-15.2%	16.5%[38.3 µM]	12.1
Cc1ccc(C(=O)NNC(=S)Nc2cccc(Cl)c2Cl)cc1[N+](=O)[O-]	11.2µM*	2.82µM*	28.3	-11.8%	50.7%[38.3 µM]	7.4
O=C1CC(N2CCN(c3ccccc3Cl)CC2)C(=O)N1c1cccc(F)c1 (stereo not given)	-11.2%	11.2µM*	2.9	0.0%	21.6%[38.3 µM]	-1.3
NC(=S)N=Nc1c(O)n(CCCl)c2ccc(Br)cc12	.	7.1%	.	.	.	.
O=C1c2cccc3c(O)ccc(c23)C(=O)N1Cc1ccco1	.	12.6µM*	.	.	-1.6%	.
CCc1ccc(C(=O)NN(C(=O)c2ccc(CC)cc2)C(C)(C)C)cc1	25.1µM*	-1.8%	32.1	-0.2%	16.5%	.
Cc1cc(NC(c2nnc(-c3ccccc3)o2)c2ccccc2F)ccc1Br (stereo not given)	.	.	.	.	.	1.4
Cc1cc(C(=O)CSc2nnnn2-c2ccccc2)c(C)n1CC1CCCO1 (stereo not given)	-19.2%	?	-12.8	-13.5%	7.5%[38.3 µM]	-4.8
COC(=O)NC(c1ccco1)[C@]1(C(C)=O)CCCC1=O (stereo not given in full)	.	13.4%[13.5 µM]	.	.	.	.
COC(=O)N1CCC[C@@]2(CCN(C(=O)Nc3ccccc3)C2)C1	-10.6%	-2.1%	.	-0.8%	-4.8%	.
COc1cc(C(=O)NCC(c2ccco2)N(C)C)cc(OC)c1OC (stereo not given)	-18.3%	-3.9%	8.5	0.3%	-2.1%	-7.2
C/C(=N\NC(=O)Cc1cccn1C)c1ccc2ccccc2c1	-18.3%	?	20.0	-2.2%	18.9%[38.3 µM]	0.6
O=C(Cc1ccc(S(=O)(=O)N2CCCCC2)s1)Nc1ccc(F)c(F)c1	-11.2%	?	-86.3*	-0.5%	3.9%	.
CC1CC2=C(NC(=S)NC2c2cccc(F)c2)/C(=C/c2cccc(F)c2)C1 (stereo not given)	.	1.26µM*	.	.	16.5%	.
SMILES	HPGD inh	ALDH1A1 inh	PNC assembly inh	12-hLO inh	IMPase Li inh	IMPase inh
Cc1ccc(N2CC(C(=O)NCc3ccc4c(c3)OCO4)CC2=O)cc1C (stereo not given)	-14.2%	14.1µM*	5.9	4.2%	21.9%[38.3 µM]	3.5
CCCC[C@@H]1C[C@H]1C(NC(=O)c1ccco1)c1ccccc1C(F)(F)F (stereo not given in full)	-8.2%	-22.2%	.	0.0%	5.3%	.
CC(=O)N1CCC2(CC1)CN(c1ccncc1)C2	-12.6%	10.3%	.	7.2%	-8.5%	.
Cc1ccc([N+](=O)[O-])cc1N=Nc1c(-c2ccc([N+](=O)[O-])cc2)[nH]n(C(N)=S)c1=O	.	11.2µM*	.	.	12.2%	.
COc1ccccc1N1CCN(C(CNS(C)(=O)=O)c2cccnc2)CC1 (stereo not given)	.	10µM*	.	.	9.7%	.
O=C(NCCN1CCCC1)c1ccc(-n2c(=O)c(=O)[nH]c3ccccc32)cc1	-3.5%	5.7%	.	-2.6%	.	.
CCOc1cc(/C=C2\C(=O)N(c3ccc(C(N)=O)cc3)N=C2C)ccc1OC(=O)c1cccs1	7.08µM*	0.708µM*	11.7	-18.0%	43.6%[38.3 µM]	0.7
O=C1S/C(=C\C=C\c2ccco2)C(=O)N1c1ccccc1	-9.0%	20µM*	43.4	-18.5%	4.5%	10.0
CCc1ccccc1NC1Nc2cc(C)nn2S1 (stereo not given)	.	?	.	.	-7.1%	.
Cc1ccc(N2C(=O)C3ON(c4ccccc4)C(c4ccncc4)C3C2=O)cc1 (stereo not given)	-26.8%	2.51µM*	-29.7	2.4%	10.7%[38.3 µM]	13.8
CC(C)(SCc1ccccc1)[C@H](N)C(=O)O	1.9%	1.4%[13.5 µM]	.	-2.7%[11.4 µM]	-2.2%	.
CC1CCN(C(=S)c2ccc3c(c2)OCO3)CC1	28.2µM*	?	8.3	-16.0%	33.7%[38.3 µM]	9.8
O=C(Oc1cccc2ccccc12)c1cc(Cl)nc2ccccc12	-15.1%	-4.7%	-27.7	-1.9%	21.5%	4.1
Cc1c(NC(=O)c2ccc3c(c2)C(=O)N(Cc2ccco2)C3=O)cccc1C(=O)O	.	?	.	.	7.5%	.
CC(=O)OC1CC(OC(C)=O)[C@]2(C)C(CC(=O)[C@]3(C)C2CC[C@@]2(C)C(c4ccoc4)OC(=O)C4O[C@@]423)C1(C)C (stereo not given in full)	-1.1%	1.1%	.	-0.9%	-4.7%	.
CC(NC(=O)C1CCCO1)c1ccccc1 (stereo not given)	17.8µM*	5.4%	-24.4	4.6%	6.5%[38.3 µM]	-5.7
CC1(C)CC(N2CCCC2)=CC(=[N+]2CCCC2)C1	-12.5%	-5.5%	?	-2.8%	13.2%	.
O=C(CSc1nnnn1Cc1ccccc1)c1ccccc1	-5.0%	?	-18.1	-11.2%	-1.4%[38.3 µM]	1.6
O=[N+]([O-])c1cc(CN2CCN(c3cccc(C(F)(F)F)c3)CC2)c2cccnc2c1O	.	17.8µM*	.	.	-3.0%	.
O=C(Nc1cccc(C(F)(F)F)c1)c1cc2nc(-c3ccccc3)cc(C(F)(F)F)n2n1	.	.	.	.	.	-8.2
CCOC(=O)c1c(C)[nH]c(C=C2C(=O)CCCC2=O)c1O	-18.5%	-5.4%	?	-2.1%	31.6%	.
Cc1ccc(C2C=C(c3ccc(F)cc3)Nc3nc(CCCO)nn32)cc1 (stereo not given)	.	.	.	.	.	-20.1
Cn1cccc1C(=O)N1CCC2(CCCN(c3ccncc3)C2)CC1	-5.8%	5.7%	.	7.0%	-15.1%	.
